Among all 48,000 compounds or so, about 13,000 (27%) showed an effect of 50% or more. Some of the results follow.
tested on: Wolbachia pipientis; assay: Anti-Wolbachia Cell-Based Screen; type: functional; set-up: scale not given: in the data most compounds retested in dose-response had high values; details: 5 µM

Row | SMILES | Percent Effect
1 | CCOCCN1CCN(C(C)C(=O)Nc2ccnn2C(C)C)CC1 (stereo not given) | -7.106%
2 | O=S1(=O)COCCN1Cc1ccc(F)c(F)c1 | 115.2%
3 | COc1c(F)cc(F)cc1-c1nc2c([nH]1)CCNC2 | -0.5434%
4 | CC(C)c1ccc(OCn2ccc(C(=O)N3CCCC3)n2)cc1 | -7.702%
5 | Oc1cc(CCC2CCCCN2)cc(-c2cccnc2)c1 (stereo not given) | 13.71%
6 | CN(Cc1ccc2c(c1)OCO2)Cc1nc(Cc2ccccc2)no1 | -7.147%
7 | Cl.Cl.Cn1cnc2c(N3CCOCC3)nc(C3CCNCC3)cc21 | -9.589%
8 | CCOC(=O)CCNC(=O)N1CCOC(Cc2cccc(OC)c2)C1 (stereo not given) | -8.536%
9 | Fc1ccc(CNc2ccccc2Cn2cncn2)cc1 | -15.58%
10 | Cc1nc(CNC(C)c2ccc(OCC(=O)NC3CC3)cc2)cs1 (stereo not given) | 11.98%
11 | O=C1O[C@@H]2CN(c3ccncc3)C[C@@H]2N1CCCc1ccc(F)cc1 | -4.206%
12 | Br.Cc1ccccc1OC1CCN(CC(=O)Nc2cnn(C)c2C)CC1 | 127.8%
13 | O=C(COCC(F)(F)C(F)F)N1CCC2(CCCN(CCO)C2=O)C1 (stereo not given) | -15.14%
14 | Cc1noc(C)c1C(=O)NCC(c1ccsc1)N(C)C (stereo not given) | 115.3%
15 | Cc1noc(-c2ccnc(N3CCC(N4CCCC4)CC3)c2)n1 | -2.845%
16 | COCCNC(=O)CSc1nnc(OC(C)C)s1 | 5%
17 | CCN(CC)CCCN1CCN(c2nc(C)cnc2C)CC1 | 20.67%
18 | CN(C)S(=O)(=O)N(C)C(c1cccc(F)c1)c1ccccn1 (stereo not given) | 51.58%
19 | Cc1ncc(CC(=O)N2CCC(N3C[C@@H](C)O[C@@H](C)C3)CC2)c(=O)[nH]1 | -13.09%
20 | Cc1csc2c(=O)n3c(nc12)CCN(C(=O)c1cccnc1)CC3 | -6.131%
21 | O=C(N1CCOCC1)[C@@]12CCO[C@@H]1CCN(CCN1CCCCC1)C2.O=C(O)C(F)(F)F.O=C(O)C(F)(F)F | 12.15%
22 | CC(C)N1CCOCC2(CCCN(C(=O)c3cncn3C)C2)C1.O=C(O)C(F)(F)F (stereo not given) | -5.769%
23 | c1ccc(Cc2noc(CN3CCCC(Cn4cncn4)C3)n2)cc1 (stereo not given) | 97.1%
24 | CCCN1CCN(Cc2cccc(OCC(N)=O)c2)[C@H]2CS(=O)(=O)C[C@H]21 | -4.749%
25 | CCn1ncc2c1NC(=O)CC2c1cnc(-c2ccccn2)nc1 (stereo not given) | -2.059%
26 | COCC(=O)N1CCC(C)(c2cc(O)[nH]n2)CC1 | 115.4%
27 | CNc1cc(C2CCCN2C(=O)c2ccc(=O)[nH]n2)ccn1.O=CO (stereo not given) | 167.7%

Row | SMILES | Percent Effect
28 | Cc1cc(NC(=O)N(C)C2CCN(c3ccccc3F)C2=O)n(C)n1 (stereo not given) | -7.553%
29 | O=C1CCc2ccccc2N1CCCn1cnnn1 | -8.538%
30 | CNC(=O)c1ccc(CNC(=O)c2ccc(Cl)cc2F)cc1 | 6.561%
31 | CS(=O)(=O)NC1CCCN(C(=O)NCc2ccoc2)C1 (stereo not given) | 92.13%
32 | COc1ccc(NC(=O)CCC2CCCN(Cc3ncon3)C2)cc1Cl (stereo not given) | 9.109%
33 | CCC(C)NC(=O)CCNC(=O)c1c[nH]cc1-c1cccc(OC)c1 (stereo not given) | -21.59%
34 | CCNC(=O)c1ccc2ccc(N(CC)CC)n2c1 | 1.029%
35 | COCC(=O)N1CCc2[nH]nc(-c3ccc4c(c3)OCO4)c2C1 | -8.415%
36 | Cc1nc(CN2C(=O)CC[C@@H]3[C@H]2CCN3C(=O)c2ccno2)cs1 | 0.107%
37 | COCC(C)N(C)C(=O)NC1CCN(c2ncccn2)CC1 (stereo not given) | 0.8848%
38 | CC(C)N1CCCC1c1csc(N)n1 (stereo not given) | 125.7%
39 | O=C(O)C(F)(F)F.c1csc(CN2C[C@@H](n3cccn3)[C@H]3OCCC[C@H]32)c1 | 9.631%
40 | CCN(CC)Cc1ccc(CNC(=O)C(C)(C)n2cc(Br)cn2)cc1 | 25.74%
41 | O=C(Cc1ccccc1)N1CCC2(CC1)CC(Nc1cnccn1)CO2 (stereo not given) | 117.3%
42 | CCN1CCC12CCN(C(=O)c1ccsc1)C2.O=C(O)C(F)(F)F (stereo not given) | -5.276%
43 | Cc1ccc(S(=O)(=O)NC2CC2)cc1C | 3.676%
44 | C=C(C)CN(c1cn[nH]c1)S(=O)(=O)c1cccc(C#N)c1 | -12.41%
45 | O=C(NC1CCCc2c1[nH]c1ccc(F)cc21)c1n[nH]c2c1CCCC2 (stereo not given) | 120.6%
46 | Cc1cc2c(o1)CC(C)(C)CC2NC(=O)CNC(=O)C1CC1 (stereo not given) | 15.35%
47 | Cc1nc(CN2CCCC2Cn2ccnc2C(C)C)nc2ccccc12 (stereo not given) | 0.1374%
48 | CS(=O)(=O)c1cc(Cl)cnc1C1CCN(C(=O)C2CCCO2)CC1 (stereo not given) | 120.4%
49 | Cn1cc(S(=O)(=O)N2CCCC2Cn2ccnc2)cn1 (stereo not given) | -1.128%
50 | O=C(NCC(O)c1ccccc1Cl)c1cccc(-n2cnnn2)c1 (stereo not given) | -6.148%
51 | O=C1CCCN1CCCN1CCCCC1Cn1cncn1 (stereo not given) | 3.397%
52 | CN1[C@@H](C(=O)NCC2CC2)C[C@@H]2CN(Cc3ccoc3)C[C@@H]21 | 87.47%
53 | CC(C)NC(=O)N(C)C(c1cccc(F)c1)c1ccccn1 (stereo not given) | 108.7%
54 | Cc1cc(NC(=O)CCN2CCCC2Cn2cccn2)no1 (stereo not given) | 85.34%

Row | SMILES | Percent Effect
55 | Cc1ccoc1C(=O)N1CC[C@@H]2CN(C3CCOCC3)CCO[C@@H]2C1.O=C(O)C(F)(F)F | 107.8%
56 | CC(C)NC(=O)[C@H]1C[C@@H]2CN(C(=O)NC(C)C)C[C@H]1O2 | -20.07%
57 | CCc1ccc(NS(=O)(=O)CC2=NC(=O)n3cccc3C2=O)cc1 | 11.57%
58 | Cc1nn(C2CCCCC2)c2nc(C(C)(C)CN3CCOCC3)[nH]c12 | 104.5%
59 | CCCc1noc(C(C)N2CC(n3cccn3)C2)n1 (stereo not given) | 2.136%
60 | COCCN1CCC(NC(=O)Nc2cccc(F)c2)C1 (stereo not given) | -22.85%
61 | Cc1nn(CCO)c(C)c1CNC1CCC(C)(C)c2ccccc21 (stereo not given) | -8.145%
62 | O=C(CCC(=O)N1CCCC1c1cccs1)N1CCc2sccc2C1 (stereo not given) | 12.25%
63 | O=C(O)C(F)(F)F.O=C1[C@H]2CN(C3CCOC3)C[C@H]2CN1c1ccccc1 (stereo not given in full) | -7.814%
64 | O=C(c1cc(-c2ccn(CC3CC3)n2)n2ccccc12)N1CCOCC1 | -12.76%
65 | O=S(=O)(CCCn1cncn1)Cc1ccccc1Cl | -3.419%
66 | CC(C(=O)Nc1cnn(CC(N)=O)c1)c1ccc(Cl)s1 (stereo not given) | -7.657%
67 | O=C(c1ccc2cc[nH]c2c1)N1CCCN(Cc2cscn2)CC1 | 102.9%
68 | Cc1ccc2oc(N3CCN(CC(=O)NC(C)C)CC3)nc2c1 | 0.7244%
69 | Cc1ccc(-c2noc(C(O)CC(C)C)n2)nn1 (stereo not given) | -5.785%
70 | Cc1noc(CNc2cccc(C(=O)N3CCCC(O)C3)c2)n1 (stereo not given) | 7.269%
71 | O=C(CCC(=O)c1ccccc1)NC1(C(=O)NCC2CC2)CCCC1 | -11.29%
72 | O=C(O)C(F)(F)F.O=C(O)C(F)(F)F.O=S1(=O)CCN(Cc2cccnc2)[C@H]2CCN(c3ncccn3)CC[C@H]21 | 0.02856%
73 | CCn1cnnc1CNC(=O)N(C)Cc1ccc2c(c1)OCCO2 | 2.42%
74 | CC(C(=O)O)N1CC2(CCC1=O)CCN(C/C=C/c1ccccc1)CC2 (stereo not given) | -24.48%
75 | CNS(=O)(=O)c1ccc(CNC(=O)NCC2CCC2)cc1 | -8.591%
76 | CC(C)(C)C(=O)N1CCC(c2noc(C3CCC(=O)N3)n2)CC1 (stereo not given) | 136.3%
77 | O=C(NCc1cccnc1)NCC(O)c1ccccc1C(F)(F)F (stereo not given) | -3.866%
78 | O=C(C1CCOCC1)N1CC[C@H]2C[C@@H](c3ccncn3)O[C@@H]2C1 | -5.284%
79 | Cc1nc(C2CCCN2C(=O)COCCOc2ccccc2)no1 (stereo not given) | -5.15%
80 | Cc1nn(C)cc1S(=O)(=O)N[C@@H]1CC[C@@H](n2ccnc2C)[C@@H]1O | 99.22%
81 | CNc1cccc(C2CCCN(C(=O)c3cncs3)C2)n1 (stereo not given) | 121.7%

Row | SMILES | Percent Effect
82 | O=C(CCn1ccc2ccccc21)N1CCN(Cc2cccnc2)CC1 | -2.767%
83 | CCOCC(O)c1nc2c([nH]1)CC(C)(C)CNC2=O (stereo not given) | 90.67%
84 | Cc1cnc(N2CCC3(C2)CN(S(=O)(=O)C2CC2)C3)nc1 | -23.78%
85 | COCCO[C@H]1CCN(C(=O)c2ccsc2)[C@H]1Cc1ccncc1 | -3.115%
86 | CCOc1cc(C)nc(N2CCN(C(C)c3nc(C)no3)CC2)n1 (stereo not given) | -8.841%
87 | Cc1cccc(CNc2cc(C3CCCNC3)ccn2)n1.Cl (stereo not given) | 115.3%
88 | CN1C[C@H](COCC2CC2)[C@H]2CCN(Cc3ccco3)CC[C@H]2C1=O | -20.01%
89 | C[C@@H]1CN(Cc2cc(C(F)(F)F)ccc2F)CC[C@@]1(O)C1CC1 | 18.84%
90 | COc1ccc(CCNC(=O)Nc2cc(C)nn2C)cc1 | -34.88%
91 | Cc1ccc2ncnc(N3CCOCC3c3c(C)nn(C)c3C)c2c1 (stereo not given) | -2.563%
92 | Cn1ccnc1CNc1c(F)cccc1-n1cccn1 | -3.206%
93 | CC(C(=O)NCCCn1ccnc1)n1cc(Br)cn1 (stereo not given) | 2.347%
94 | Cc1ccc(CNc2ccn(CCc3ccncc3)n2)s1 | 19.44%
95 | Cc1cc(C(C)(O)CNC(=O)OC(C)(C)C)c(C)o1 (stereo not given) | 0.294%
96 | O=C(CN1C(=O)c2ccccc2CS1(=O)=O)c1ccc(Cl)cc1 | -11.99%
97 | CC(C)N(C)Cc1cc(=O)n2c(n1)CN(S(=O)(=O)C1CC1)CCC2.O=C(O)C(F)(F)F | 109.3%
98 | O=C(NCC(F)(F)F)C1CSCN1S(=O)(=O)c1ccc(F)cc1 (stereo not given) | 3.931%
99 | Cc1ccc(C(=O)N2CCc3c(COCC4CC4)cncc3C2)o1 | -16.58%
100 | CN(Cc1nnc(C2CC2)o1)C1CCN(CCCc2cnn(C)c2)C1 (stereo not given) | 3.532%
101 | Cc1nn(CC(=O)N2CCN(Cc3cnn(C)c3C)CC2)cc1Cl | 97.92%
102 | COc1ccccc1N1CCC(N2CCOCC(CO)C2)CC1 (stereo not given) | 9.24%
103 | CNc1nc(C(=O)N2CCC3(CCCN(C)C3=O)C2)cs1 (stereo not given) | -18.85%
104 | Cn1ncc2c(NC3CCCN(C(=O)C4CC4)C3)nc(C(C)(C)C)nc21 (stereo not given) | 108.6%
105 | CC(=O)N1CCC(C(=O)N2CCC(=Cc3cccc(F)c3)CC2)CC1 | 0.4533%
